According to ChEMBL document CHEMBL3988442, “University of Dundee, Small-Polar-MMV Screening Library” (2021):
The whole screen tested about 48,000 compounds, of which about 13,000 (27%) showed an effect of 50% or more. This is one part of the list.

What follows are compounds tested on Wolbachia pipientis (assay: Anti-Wolbachia Cell-Based Screen). Conditions: 5 µM.
Type: functional
Set-up: scale not given: in the data most compounds retested in dose-response had high values

Row | SMILES | Percent Effect [%]
1 | CN(CCN1CCCCCC1)c1nccc(N2CCC(O)C2)n1 (configuration not stated) | 17.45
2 | CCc1ccc(C(=O)N2CCC(N(C)C(=O)OC(C)(C)C)C2)o1 (configuration not stated) | 8.552
3 | COc1cc(N2C[C@@H]3COC[C@]3(C(=O)NC3CC(F)(F)C3)C2)ncn1.O=C(O)C(F)(F)F | 12.94
4 | CC(C)c1nc(C2CCCN2C(=O)c2cnc[nH]2)no1 (configuration not stated) | -3.664
5 | Cc1nnc(CN2CCCC2c2ccsc2)o1 (configuration not stated) | 42.12
6 | O=C1NCCN(CC2CC2)C12CCN(Cc1ccc3c(c1)OCO3)CC2 | -10.73
7 | CC(C(=O)NCc1cccc(N2CC=CC2)c1)n1cccn1 (configuration not stated) | -4.465
8 | CS(=O)(=O)NC[C@]12COC[C@H]1CN(CC1CCC1)C2.O=C(O)C(F)(F)F | 92.98
9 | OC1(CNCc2ccc(F)c(C(F)(F)F)c2)CCSCC1 | 2.477
10 | CCc1nnc(CN2CCN(C(C)=O)CC2)o1 | -9.857
11 | COc1cc(N2C[C@@H]3COC[C@]3(C(=O)NCc3ccccn3)C2)ncn1 | -14.4
12 | N#Cc1cccc(N2CCCC(CO)(CCOc3ccccc3)C2)n1 (configuration not stated) | -9.375
13 | CC(c1nc(C(C)(C)C)no1)N1CCC(N2CCCC2)CC1 (configuration not stated) | -1.947
14 | Cn1cccc1C(=O)N1C[C@@H]2CCN(c3cccnc3)C[C@@H]2C1.O=C(O)C(F)(F)F | -18.75
15 | c1csc(N2CCCN(Cc3noc(C4CC4)n3)CC2)n1 | 107.3
16 | COC(=O)C(C)N(Cc1cc(=O)n(C)c(=O)n1C)C1CC1 (configuration not stated) | 5.049
17 | CC(=O)NC1CCCN(c2ccc(C#N)cc2C(F)(F)F)C1 (configuration not stated) | 47.21
18 | Cc1cccc2c1cnn2CCC(=O)NCC(=O)N(C)C | 14.92
19 | CCC(O)CN1CCN(C(=O)c2cccn2Cc2cccs2)CC1 (configuration not stated) | -10.05
20 | CC(C)N1CCC(CC(=O)NC(C(=O)O)c2cccc(F)c2)CC1 (configuration not stated) | -7.789
21 | CNc1cc2c(nn1)CCN(C(=O)c1cc(C)no1)C2 | 125.3
22 | COc1ccc(CN2C[C@@H](F)[C@@H](OCc3nc4ccccc4[nH]3)C2)cn1 | -8.557
23 | CNC(=O)C1CN(c2ccnc(C)n2)CCN(C2CCOCC2)C1 (configuration not stated) | 102.7
24 | CCOCCOc1ccc(S(=O)(=O)N2CCc3c(nc[nH]c3=O)C2)cc1 | 99.77
25 | Cn1nc(C(=O)NC2CCCCC2)cc1NC(=O)C1CC1 | 0.3949

Row | SMILES | Percent Effect [%]
26 | CC(C)NC(=O)C1CCc2nnc(CNC(=O)c3cccnc3)n21 (configuration not stated) | 109.4
27 | O=C(NCCNc1ncccn1)c1ccc(-c2ccco2)[nH]c1=O | 7.88
28 | CCS(=O)(=O)NCCNC(=O)N(Cc1ccc(C)o1)C(C)C | -16.03
29 | O=C(c1cccnc1)N1CCc2c(COCC3CC3)cncc2C1 | 11.19
30 | O=C([C@@H]1CCCN1c1nccc(Nc2ccccc2)n1)N1CCCCC1 | 107.6
31 | c1ccc(C2CCCN2Cc2nc(-c3cnccn3)no2)nc1 (configuration not stated) | -14.84
32 | Cc1nc2ccccn2c1CN1C[C@@H](CN(C)C)[C@@H](CO)C1 | -2.196
33 | Cc1c[nH]c(CN2CCCCC2CCn2cccn2)c(C)c1=O (configuration not stated) | 21.06
34 | CCc1cc(O)n2nc(C3CCN(C(=O)c4ccncc4)CC3)cc2n1 | 121.2
35 | Cc1nc(COCc2cnc3n2CCN(C2CCC2)C3C)cs1.O=C(O)C(F)(F)F (configuration not stated) | 1.124
36 | CCS(=O)(=O)N1CCC(c2nn(CCN(C)C)c3ncccc23)C1 (configuration not stated) | 95.82
37 | CNC(=O)C1CN(c2ccc(F)cc2)CCN1.Cl (configuration not stated) | 158.3
38 | Cn1cc(-c2ncnc3c2CCN(C(=O)c2cscn2)CC3)cn1 | 121.2
39 | c1cc(-c2cn3nccc3nc2C2CCCCC2)nc(N2CCCC2)n1 | 96.94
40 | CC(C)(C)c1cnc(CN2CCC(NC(=O)NC3CCCCC3)CC2)o1 | -3.337
41 | O=c1oc(-c2ccccc2)nn1CN1CCC(N2CCCCC2)CC1 | -11.85
42 | Cc1cc(C)n(CC2CCCN2C(=O)Cc2cn3ccccc3n2)n1 (configuration not stated) | 13.26
43 | CC(NC(=O)Nc1cc(F)ccc1N1CCCCC1)c1nncn1C (configuration not stated) | -5.475
44 | Cc1ccc(-n2nnnc2SCN2CCCCC2=O)cc1C | -13.91
45 | O=S(=O)(C1CC1)N1CCO[C@H]2[C@H](OCC3CC3)CC[C@@H]21 | 103.2
46 | COCCN(C)CC(=O)N1C[C@@H](NC(C)=O)[C@H](c2ccc(OC)cc2)C1 | 3.177
47 | Cc1ccccc1NC(=O)NCC(C)(O)c1cccs1 (configuration not stated) | 117.7
48 | Cn1c(CN2CCOC(c3nc(C(C)(C)C)n[nH]3)C2)nnc1C1CC1 (configuration not stated) | 2.258
49 | O=C1CC(CNc2cncc(Br)c2)c2ccccc2N1 (configuration not stated) | 11.7
50 | CN(C)CCn1ccnc1C1CCN(C(=O)CCc2ccncc2)CC1 | -7.346

Row | SMILES | Percent Effect [%]
51 | CCN1CC(C(=O)N2CCN(c3nsc4ccccc34)CC2)CCC1=O (configuration not stated) | 116.3
52 | COc1ccccc1C1(CNc2snc(Cl)c2C#N)CCCC1 | -12.01
53 | CC(C)C(Nc1nc(C(F)(F)F)nc2ccccc12)C(=O)O (configuration not stated) | 2.163
54 | CSc1ncc(CNC(C)c2cnn(-c3ccc(F)cc3F)c2C)cn1 (configuration not stated) | -22.9
55 | Cc1ccc(N2CCCN(C(=O)c3cccc4c3ccn4C)CC2)nn1 | -26.18
56 | O=C(c1ccccc1)N1CC[C@H]2C[C@@H](c3nnc(C4CC4)o3)O[C@@H]2C1 | 70.82
57 | COc1cccc(S(=O)(=O)Cc2cc(C)on2)c1 | -2.252
58 | Cc1nnc([C@@]23CCO[C@@H]2CCN(Cc2ccc4c(c2)OCO4)C3)o1 | 107.4
59 | CCN(CC1CCOC1)C(=O)c1cccnc1N1CCOCC1 (configuration not stated) | -1.739
60 | CCc1ncc2c(n1)CN(C(=O)Cc1cc(OC)cc(OC)c1)C2 | -17.96
61 | O=C(c1cccc(Cl)c1F)N1CCOC2(CNCCOC2)C1 (configuration not stated) | -25.29
62 | Cc1cc(CN(C)C(=O)NCc2cccc(N3CCCC3=O)c2)no1 | 2.405
63 | Cc1csc(CN(C)C(=O)Nc2cc(F)cc(N3CCCC3)c2)n1 | 1.916
64 | COCCN(C)C(=O)Nc1ccc(C(=O)NCCC(=O)OC)cc1 | 9.449
65 | COCc1ccc(C(=O)N2CCCN(c3ccc(F)cc3)CC2)s1 | -6.209
66 | C=C(C)COc1ccccc1CNCCc1c[nH]cn1 | -1.538
67 | Cc1nc(N)cc(C2CN(C(=O)c3ccn(C)n3)CCO2)n1 (configuration not stated) | -11.99
68 | O=C(NCC1(CO)CC1)c1ccccc1Br | -13.86
69 | CC(C)c1nn(C)c(N(C)C)c1CNCCC(=O)NC1CCCC1 | -3.602
70 | COc1ccccc1OC1CN(C(=O)Cc2c(C)nc3ccccn23)C1 | -17.73
71 | CSc1ccc2cc(CN(C)CCc3cn[nH]c3)c(=O)[nH]c2c1 | 4.017
72 | CN(C)C(=O)COCc1cncc2c1CCN(C1CCOCC1)C2.O=C(O)C(F)(F)F.O=C(O)C(F)(F)F | 119.4
73 | Cn1cnnc1C1CCN(C(=O)c2cc(-c3ccccc3)on2)CC1 | 84.11
74 | O=C(CCc1cscn1)N1CCCC(n2ccnc2)C1 (configuration not stated) | -7.112
75 | CC(C)(C)NC[C@@H]1CCC[C@@H]2CN(Cc3csnn3)C[C@@H]21.O=C(O)C(F)(F)F.O=C(O)C(F)(F)F | 1.989

Row | SMILES | Percent Effect [%]
76 | CN(CC(=O)Nc1cccnc1)CC1CCCN1c1cccnn1 (configuration not stated) | -11.55
77 | COCCn1ccc2ccc(C(=O)N3CCN(C(C)=O)CC3)cc21 | 108.9
78 | COc1ccc(CNC(C)c2cccc(Cl)c2)c(OC)c1OC (configuration not stated) | 0.8374
79 | Cc1ccccc1NC(=O)N1CC[C@@H]2CN(C)S(=O)(=O)[C@@H]2CC1 | -6.47
80 | CCNC(=O)c1ccc(CNCc2c(C)nn(C)c2N(C)C)cc1 | 0.7448
81 | Cc1ccc(NC(=O)N(C)C)c(C(=O)OCC(=O)NC(C)C(C)C)c1 (configuration not stated) | -0.8117
82 | N#Cc1cn(C2CC2)c(=O)n(Cc2cc(-c3cccs3)on2)c1=O | 15.09
83 | c1ccc(-c2nc(CN3CCOC(Cn4cncn4)C3)cs2)cc1 (configuration not stated) | 125.5
84 | CCC(=O)NC(C)c1ccccc1C (configuration not stated) | 111
85 | CCCN1CCC(c2nc3ccc(NCc4cccnc4)cn3n2)CC1.O=C(O)C(F)(F)F.O=C(O)C(F)(F)F.O=C(O)C(F)(F)F | -17.81
86 | CCC(C)N(C)C(=O)Nc1ccc(N2CCSCC2)cc1C (configuration not stated) | -11.87
87 | COCC(=O)N1CCC(C(=O)Nc2ccc(S(N)(=O)=O)cc2)CC1 | -0.7847
88 | Cc1nc(C2CCCN2C(=O)CCCOc2ccccc2C)no1 (configuration not stated) | 3.026
89 | CC(=O)N1CCN(CCNS(=O)(=O)c2ccc(F)c(F)c2)CC1 | 114.9
90 | O=C(N1CCCC1)C12CC(CN1Cc1nccs1)C2 | -16.8
91 | COCC(=O)NCc1cc(=O)n2c(n1)CN(C)CCC2.O=C(O)C(F)(F)F | 104.3
92 | CNc1nc(N2CCN(Cc3ccsc3)C(CCO)C2)nc2c1CCC2 (configuration not stated) | -11.96
93 | CCn1ccnc1CN1CCN(c2nccc(OC)n2)CC1C (configuration not stated) | -24.68
94 | N#Cc1c(SCCN2CCCCC2)sc2c(O)cc(O)nc12 | 98.27
95 | CSCCC(NC(=O)c1ccc2ccccc2n1)C(=O)NC(C)C (configuration not stated) | 0.7963
96 | COc1ccc(F)cc1C(=O)N1CCn2c(nnc2C(F)(F)F)C1 | -12.82
97 | Cn1cc(CNS(=O)(=O)c2cc(F)ccc2F)cn1 | -25.59
